Source: PubChem BioAssay (Columbia University Molecular Screening Center)
Compounds with a hit are over-represented: about 1.7% of the library has one in this group of screens.
VCAM1 TNFa inh: reduces TNF alpha induced VCAM1 expression in HUVEC; actives 0.48% (n = 95,000); HUVEC TNFa-induced VCAM-1 immunofluorescence, high-content imaging; inhibition, % at 2 µM;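 active means inhibition above the batch mean plus 3 SD, with images confirmed as a hit by eye, cut at about 37% in these data; inconclusive means inhibition above that limit but hit not confirmed in images; inactive means inhibition not above that limit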;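 further: 0% = TNF-stimulated DMSO wells and 100% = unstimulated control wells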
NFkB transloc inh: blocks IL-1B driven NFkB nuclear translocation in HUVEC cells | HUVEC IL-1B NFkB p65 nuclear translocation imaging | inhibition, % at 2 µM | actives 0.43% (n = 94,000) | AID 796;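 active means inhibition above about 30% together with a positive call from visual inspection of the well image, limit read from the data; inconclusive means inhibition above a set limit but visual check negative; inactive means inhibition not above a set limit, visual check negative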;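 further: nuclear over cytoplasmic p65 intensity ratio measured by imaging; 0% = IL-1B stimulated DMSO wells and 100% = unstimulated DMSO wells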
IL1B NFkB pot: enhances IL-1B driven NFkB nuclear translocation. HUVEC IL-1B NFkB p65 nuclear translocation imaging. activation, % at 2 µM. actives 0.3% (n = 94,000). AID 819;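 active means activation above 40%, about the mean plus 3 SD, also judged a hit on visual image review; inconclusive means activation above 40% but not a hit on visual review; inactive means activation not above 40% and no visual hit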;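 further: percent activation is computed from the nuclear over cytoplasmic p65 intensity ratio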
HUVEC tox TNFa: HUVEC cytotoxicity counter-screen, TNF alpha stimulated; HUVEC TNFalpha-stimulated, Hoechst cell count, imaging; cell count reduction, % at 2 µM; actives 0.17% (n = 93,000);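 active means cell count reduction exceeding the screen mean by over 5 SD, scaled to untreated wells per plate, cut at about 78% in these data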;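 further: cells counted after 24 h of TNF alpha exposure following the 1 h pretreatment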
E-sel TNF inh: blocks E-selectin expression induced by TNF alpha. HUVEC TNFa-induced E-selectin immunofluorescence, high content. inhibition, % at 2 µM. actives 0.71% (n = 120,000). AID 1246;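 active means inhibition above the batch mean plus 3 SD, and confirmed as a hit on visual image review, cut at about 43% in these data; inconclusive means passes the inhibition cutoff but fails visual image review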;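 further: 0% = TNF-stimulated DMSO wells and 100% = unstimulated control wells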
HUVEC tox IL1B: HUVEC cytotoxicity counter-screen, IL-1B stimulated | HUVEC cell count loss, Hoechst imaging | cell count reduction, % at 2 µM | actives 0.41% (n = 94,000) | AID 845;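 active means cell count reduction more than 3 SD above the screen-wide mean, cut at about 70% in these data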;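 further: normalized per plate to untreated control cells as the no-loss baseline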
Active calls of the source: *; ? = inconclusive; · = no result shown.

SMILES | VCAM1 TNFa inh | NFkB transloc inh | IL1B NFkB pot | HUVEC tox TNFa | E-sel TNF inh | HUVEC tox IL1B
O=C(N/N=C/C(Br)=C\c1ccccc1)c1n[nH]c2c1CCC2 | 91* | 4 | -4 | 69 | 57 | 62
O=C(CCl)NCc1c(Cl)cccc1-n1cccc1 | 14 | 2 | -2 | -8 | -36 | 15
COc1cccc(NC(=O)CSc2nc3ccccc3cc2Cc2ccccc2)c1 | 8 | 4 | -4 | -19 | -8 | 9
CCn1c(SCC(=O)N2c3ccccc3CC2C)nnc1-c1ccco1 (stereo unspecified) | 15 | 45* | -45 | 0 | 5 | -13
Cc1c(C(=O)Nc2ccccc2)oc2c1C(=O)CC(C)(C)C2 | -1 | -1 | 1 | 10 | 20 | 37
COc1ccc(CNc2ccc3c(c2)ncn3-c2ccccc2OC)cc1 | -6 | 4 | -4 | -11 | 5 | -16
COc1ccc(CNC(=O)C2CCCN(S(=O)(=O)c3c(C)n[nH]c3C)C2)cc1 (stereo unspecified) | 10 | -11 | 11 | -18 | 18 | 0
O=c1c2cccnc2[nH]c(=S)n1CCCN1CCN(c2ccc(F)cc2)CC1 | -13 | -6 | 6 | -14 | 100* | -2
N#Cc1c(C(F)(F)F)cc(C2CC2)[nH]c1=O | · | · | · | · | 3 | ·
Cc1cc(C)c(C#N)c(=N)o1 | -3 | 2 | -2 | 10 | 62* | 4
Cc1c(Cc2ccccc2)sc(NC(=O)Cc2ccccc2)c1C(N)=O | · | 2 | -2 | · | · | -2
O=C(NCc1ccccc1)N1CCN(c2ccc(Cl)c(Cl)c2)CC1 | 4 | -1 | 1 | -13 | 71* | -17
CCOP(=O)(OCC)c1nc(-c2cccc3ccccc23)oc1NCc1ccc(OC)cc1 | · | · | · | · | -4 | ·
O=C(c1ccc(F)cc1)c1c[nH]c(C(=O)NCCCN2CCOCC2)c1 | -12 | -24 | 24 | -12 | · | 0
CC(C)CN(C(=O)c1nn(C)c(=O)c2ccccc12)c1nc2ccccc2s1 | 5 | -21 | 21 | -16 | 8 | -16
c1ccc(Oc2ccc(-c3ccnc4nc(N5CCN(c6ccccc6)CC5)nn34)cc2)cc1 | 30 | -5 | 5 | -8 | 53* | -2
CCOCCCNC(=O)CCCOc1ccccc1 | 10 | 2 | -2 | -17 | -24 | -28
Cc1cccc(C)c1NC(=O)C(c1cccs1)N(Cc1ccco1)C(=O)Cn1nnc2ccccc21 (stereo unspecified) | · | · | · | · | -23 | ·
CCOc1cc(NS(=O)(=O)c2ccc(OC)cc2)c(OCC)cc1NC(=O)c1ccco1 | -16 | -16 | 16 | -11 | 9 | -11
COc1ccc(C(=O)OCC2CC(c3ccccc3)N(C)O2)cc1 (stereo unspecified) | 10 | 47* | -47 | 7 | 21 | -24
O=C1/C(=C/c2ccccn2)COc2ccccc21 | · | · | · | · | 14 | ·
COc1ccc(CC(=O)O/N=C(\N)Cc2cccc3ccccc23)cc1OC | · | · | · | · | 16 | ·
Cc1cc(C)cc(OCc2nnc(SCC(=O)OC(C)C)o2)c1 | 0 | -5 | 5 | -14 | -55 | 13
O=C(CN1CCN(c2ccccn2)CC1)Nc1ccccc1 | 5 | -40 | 41* | -31 | 13 | -31
Cc1cccc(C(=O)Oc2ccccc2C2C[C@]3(C)CC(=O)NC3N2C(=O)c2cccc(C)c2)c1 (stereo partly specified) | ? | -9 | 9 | 100* | -15 | 13
SMILES | VCAM1 TNFa inh | NFkB transloc inh | IL1B NFkB pot | HUVEC tox TNFa | E-sel TNF inh | HUVEC tox IL1B
CO/C([O-])=N/c1c[n+](-c2ccc(Cl)cc2)no1 | -4 | · | · | -8 | 59* | ·
Cc1ccc(C)c(Cn2nnc3c(=O)[nH]c(C4CCCN(C(=O)CC(C)C)C4)nc32)c1 (stereo unspecified) | 0 | -8 | 8 | -9 | · | 7
COc1ccc(-n2c(COc3ccccc3)nnc2SCC(N)=O)cc1 | 10 | 1 | -1 | 16 | 81* | -16
CN1Cc2cc(C(=O)c3cc(Cl)cc(CSc4ncccn4)c3O)cnc2NC1=O | 96* | 17 | -17 | 66 | -1 | 24
O=C(Nc1nc2ccc([N+](=O)[O-])cc2s1)c1ccco1 | · | · | · | · | 6 | ·
CCOc1ccc(OCCSc2nc3ccccc3o2)cc1 | 14 | 42* | -42 | 12 | 12 | 4
COc1ccc(-n2nc([N+](=O)[O-])c(=NCc3ccco3)n2O)cc1 | · | · | · | · | -11 | ·
O=C(N/N=C/C=C/c1ccccc1)c1n[nH]c2c1CCC2 | 68* | 34* | -34 | 25 | 10 | 47
O=C1N2CCSC2=NC1(Nc1ccccn1)C(F)(F)F (stereo unspecified) | 86* | -22 | 22 | -18 | · | -24
Cc1ccn2c(Nc3ccccc3C)c(-c3ccncc3)nc2c1 | · | · | · | · | 8 | ·
COc1ccc(OC)c(C2C(C(=O)Nc3cccnc3)=C(C)NC3=C2C(=O)CCC3)c1 (stereo unspecified) | 17 | -42 | 42* | 3 | -3 | -21
COC(=O)C(O)(CC(=O)Nc1ccc(Cl)cc1F)C(F)(F)F (stereo unspecified) | 9 | 32* | -32 | -16 | 7 | 30
O=C(COC(=O)c1ccc2[nH]c3c(c2c1)CCCC3)Nc1ccccc1 | · | · | · | · | -3 | ·
O=C(NCc1ccco1)c1cc(-c2ccc(Cl)cc2)on1 | 79* | 2 | -2 | 66 | · | 17
Cc1nnsc1C(=O)NC1CCCCC1 | 4 | 2 | -2 | -9 | 5 | -6
Cc1cc([N+](=O)[O-])nn1CC(=O)NCc1ccco1 | · | · | · | · | 32 | ·
Cc1ccc(SCc2cc(=O)[nH]c(/N=C(\N)Nc3ccc(C)c(C)c3)n2)cc1 | 1 | -11 | 11 | 13 | -36 | 6
COc1ccccc1OCCN1CSC(=S)N(C)C1 | · | · | · | · | 21 | ·
CSc1nnc([C@@H](NC(=O)OC(C)(C)C)C(C)C)o1 | 14 | 10 | -10 | 28 | -4 | 5
CC(C(=O)N1CCOCCOCCOCCOCCOCC1)N1C(=O)c2ccccc2C1=O (stereo unspecified) | · | · | · | · | -17 | ·
O=c1cc(C(F)F)oc2c1ccc1ccccc12 | · | · | · | · | 93* | ·
COc1cc(CC(=O)Nc2ncc(C)s2)cc(OC)c1OC | 51* | 4 | -4 | -23 | -7 | 7
Clc1ccc(Nc2nc3cccnc3s2)cc1 | · | · | · | · | 72* | ·
COc1ccc(Nc2nc(N3CCCC3)nc3ccccc23)c(OC)c1 | 94* | 1 | -1 | 6 | -16 | -1
O=[N+]([O-])c1ccc(/C=N/n2c(COc3ccccc3)n[nH]c2=S)cc1 | 43* | 3 | -3 | 53 | 30 | 4
CC(C)(C)C(=O)/C(=C\c1ccc([N+](=O)[O-])cc1)n1cncn1 | 13 | 69* | -69 | -14 | 66* | 48
